A short description of this test: chemical genetic growth profiling, strain panel (AID 1159580).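 Also: tested at 20 µM; growth read once vehicle control cultures reached saturation at 30 °C; 1 = growth at the plate median or of vehicle wells; lower values mean less growth of the strain.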 The following applies: S. cerevisiae deletion strains, growth OD.
Setting [1] is: locus YAL040C, strain CLN3, active compounds read low.
The mark [2] stands for this setting: locus YCL061C, strain MRC1 (second series), active compounds read low.
Setting [3] is: locus YDR150W, strain NUM1, active compounds read low.
The mark [4] stands for this setting: locus YDR363W, strain ESC2, active compounds read low.
Where [5] appears, read: locus YER002W, strain NOP16, active compounds read low.
The mark [6] stands for this setting: locus YJR075W, strain HOC1, active compounds read low.
The mark [7] stands for this setting: locus YMR263W, strain SAP30, active compounds read low.
The mark [8] stands for this setting: locus YMR307W, strain GAS1, active compounds read low.
Where [9] appears, read: locus YNL153C, strain GIM3, active compounds read low.
[10] abbreviates: locus YNL175C, strain NOP13, active compounds read low.
Where [11] appears, read: locus YNL197C, strain WHI3, active compounds read low.
Where [12] appears, read: locus YNL224C, strain SQS1, active compounds read low.
Setting [13] is: locus YOR083W, strain WHI5 (second series), active compounds read low.
[14] abbreviates: locus YAL013W, strain DEP1, active compounds read low.
Where [15] appears, read: locus YNL322C, strain KRE1, active compounds read low.
Setting [16] is: locus YPL241C, strain CIN2, active compounds read low.
The mark [17] stands for this setting: locus YBR229C, strain ROT2, active compounds read low.
The mark [18] stands for this setting: locus YDL101C, strain DUN1, active compounds read low.
Setting [19] is: locus YDL134C, strain PPH21, active compounds read low.
Setting [20] is: locus YEL061C, strain CIN8, active compounds read low.
Where [21] appears, read: locus YGR078C, strain PAC10, active compounds read low.
The mark [22] stands for this setting: locus YHR030C, strain SLT2, active compounds read low.
[23] abbreviates: locus YHR087W, strain rtc3, active compounds read low.
Setting [24] is: locus YJR043C, strain POL32, active compounds read low.
The mark [25] stands for this setting: locus YLR039C, strain RIC1, active compounds read low.
Where [26] appears, read: locus YLR058C, strain SHM2 (second series), active compounds read low.
The mark [27] stands for this setting: locus YLR085C, strain ARP6, active compounds read low.
The mark [28] stands for this setting: locus YLR262C, strain YPT6, active compounds read low.
Setting [29] is: locus YML094W, strain GIM5, active compounds read low.
The mark [30] stands for this setting: locus YMR219W, strain ESC1, active compounds read low.
Setting [31] is: locus YNL298W, strain CLA4 (second series), active compounds read low.
[32] abbreviates: locus YNR030W, strain Alg12, active compounds read low.
[33] abbreviates: locus YOL006C, strain TOP1, active compounds read low.
Where [34] appears, read: locus YPL055C, strain LGE1, active compounds read low.
The mark [35] stands for this setting: locus YPR135W, strain CTF4, active compounds read low.

The whole screen tested about 5,500 compounds, of which about 2,000 (36%) were called active. Inconclusive results (about 18%) are left out. The list shows a part of the results. Values without a mark were called inactive. Rule as the data show it: active = normalized growth mostly below about 0.91 (no sharp cut-off); inconclusive = no clear call, values can overlap the other calls; inactive = mostly above about 0.92.

In the case of `O=c1oc(Cl)c(Cl)c2ccccc12`, the normalized growth reads like this: under setting [1], 1.03; under setting [2], 1; under setting [3], 0.991; under setting [4], 1; under setting [5], 1.02; (locus YGR229C, strain SMI1, active compounds read low) 0.968. Besides, the normalized growth under setting [6] was 0.998; the normalized growth under setting [7] is 1; the normalized growth under setting [8] was 1; the normalized growth under setting [9] is 0.798 (active); the normalized growth under setting [10] is 1.01; the normalized growth under setting [11] was 1.02. In addition, the normalized growth under setting [12] is 0.923 and the normalized growth under setting [13] was 0.915.

Turning to `NC(=S)c1ccc[n+]([C@@H]2O[C@@H](COP(=O)([O-])OP(=O)(O)OC[C@H]3O[C@@H](n4cnc5c(N)ncnc54)C(OP(=O)(O)O)[C@H]3O)C(O)C2O)c1` (stereo partly drawn), the normalized growth is 1.02 under setting [14]; 1.03 under setting [1]; 1.01 under setting [2]; 1 under setting [4]; 0.999 under setting [5]; 0.995 under setting [7]. The normalized growth under setting [8] is 1; the normalized growth under setting [10] was 1; the normalized growth under setting [11] was 1.03; the normalized growth under setting [12] is 1; the normalized growth under setting [15] is 1.02; the normalized growth under setting [13] is 0.998. Under setting [16], the normalized growth was 1.01.

Take `Cc1ccc(S(=O)(=O)Oc2cc(=O)n(C)c3ccccc23)cc1`: the normalized growth by setting is: under setting [14], 0.95; under setting [17], 0.967; under setting [18], 0.967; under setting [19], 0.945; under setting [3], 0.918; under setting [20], 0.972. The normalized growth under setting [21] was 0.955; the normalized growth under setting [22] was 0.791; the normalized growth under setting [23] is 0.961; the normalized growth (locus YJL187C, strain SWE1, active compounds read low) was 0.861 (active); the normalized growth under setting [24] was 0.961; the normalized growth under setting [6] is 0.96. In addition, the normalized growth under setting [25] is 0.971; the normalized growth under setting [26] is 0.952; the normalized growth under setting [27] was 0.838; the normalized growth under setting [28] is 0.918; the normalized growth under setting [29] is 0.952; the normalized growth under setting [30] is 0.963. Further, the normalized growth reads like this: under setting [7], 0.903; under setting [8], 0.622 (active); under setting [9], 0.954; under setting [31], 0.916; under setting [15], 0.977; under setting [32], 0.909. Besides, the normalized growth was 0.808 under setting [33], 0.898 under setting [34], 0.873 under setting [16] and 0.666 under setting [35].

As for `Cc1ccc(S(=O)(=O)Oc2ccc(CC#N)cc2)cc1`, the normalized growth was 0.998 under setting [14]; 0.963 under setting [17]; 1.02 under setting [18]; 0.978 under setting [19]; 0.995 under setting [3]; 0.976 under setting [20]. For the same compound, the normalized growth under setting [21] was 1.01; the normalized growth under setting [22] was 0.974; the normalized growth under setting [23] is 0.953; the normalized growth under setting [24] was 1.01; the normalized growth under setting [6] is 0.993; the normalized growth (locus YKL190W, strain CNB1, active compounds read low) was 0.945. The normalized growth under setting [25] was 0.865; the normalized growth under setting [26] is 0.977; the normalized growth under setting [27] is 0.929; the normalized growth under setting [28] is 0.845; the normalized growth under setting [29] is 0.956; the normalized growth under setting [30] is 0.989. Moreover, the normalized growth is, setting by setting: under setting [7], 0.995; (locus YNL128W, strain TEP1, active compounds read low) 0.995; under setting [9], 1.01; under setting [31], 0.977; under setting [15], 0.978; under setting [32], 0.969. Besides, the normalized growth is 0.971 under setting [33], 0.958 under setting [34], 0.979 under setting [16] and 0.863 under setting [35].

The values above are taken from PubChem BioAssay AID1159580 (chemical genetic matrix, 2015).
